Compound activity as filed in PubChem BioAssay.
MmCpn inh – M. maripaludis TRiC chaperonin inhibition; 0.031% of 330,000 active; Potency, µM (titrated, usually from 76.9 µM), for inactives: at the top dose activity, negative = inhibition, hits mostly inhibitors; purified Mm-Cpn ATPase, ADP Transcreener TR-FRET; AID 504842; note: potency is the fitted concentration of half-maximal effect; % is set by controls: 0 for no effect and ±100 for the full control effect; nearly all actives have a fitted effect of over 80% in size
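ATPase read-out: TR-FRET ADP immunoassay (anti-ADP Eu cryptate vs ADP-d2), ex 320 nm, em 590/665 nm; signal drops as ADP forms. Enzyme 25 nM, ATP 10 uM, 30 min at 37°C after 10 min compound preincubation.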
KCNH2 3.1 inh – KCNH2 3.1 (human) potassium channel inhibition | activity change, % (tested at about 1.8 µM) | U2OS KCNH2 3.1, thallium flux FluxOr; active compounds read low | 0.95% of 340,000 active;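 active = maximum activity change below -70%; inconclusive = maximum activity change from -70% to -50%; inactive = maximum activity change above -50%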;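 note: thallium influx rate constant from kinetic fluorescence after stimulation buffer; % is set by controls: 0 for no effect and ±100 for the full control effect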
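Kinetic fluorescence (2 min after stimulation buffer) measures Tl+ influx through KCNH2 3.1 expressed by viral transduction in U2OS cells; the rate constant is normalized against DMSO controls serving as positive and negative references.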
hERG WT inh – KCNH2 (human, wildtype) channel inhibition; U2OS, BacMam KCNH2, thallium flux FluxOr; active compounds read low; 0.37% of 340,000 active; Q12809; activity change, % at 1.84 µM;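 active = maximum activity change below -70%; inconclusive = maximum activity change between -70% and -50%; inactive = maximum activity change above -50%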; note: % is set by controls: 0 for no effect and ±100 for the full control effect
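U2OS cells were transduced with wild-type KCNH2 virus (2.03 x 10^8 / mL) for 4 h at room temperature, then cultured overnight at 37 C. Thallium flux was read with FluxOr dye. Rate constants were normalized to DMSO controls.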
ASM inhibitor – human S-ASM enzyme inhibition; placental ASM, HMU-PC fluorogenic substrate, 60 min; Potency, µM (series often up to 57.5 µM), inactives show at the highest dose activity change, negative = inhibition, most hits filed as inhibitors; AID 504937; P17405; 0.006% of 340,000 active; note: potency is the fitted concentration of half-maximal effect
Target sequence (P17405 47-631 limits assumed): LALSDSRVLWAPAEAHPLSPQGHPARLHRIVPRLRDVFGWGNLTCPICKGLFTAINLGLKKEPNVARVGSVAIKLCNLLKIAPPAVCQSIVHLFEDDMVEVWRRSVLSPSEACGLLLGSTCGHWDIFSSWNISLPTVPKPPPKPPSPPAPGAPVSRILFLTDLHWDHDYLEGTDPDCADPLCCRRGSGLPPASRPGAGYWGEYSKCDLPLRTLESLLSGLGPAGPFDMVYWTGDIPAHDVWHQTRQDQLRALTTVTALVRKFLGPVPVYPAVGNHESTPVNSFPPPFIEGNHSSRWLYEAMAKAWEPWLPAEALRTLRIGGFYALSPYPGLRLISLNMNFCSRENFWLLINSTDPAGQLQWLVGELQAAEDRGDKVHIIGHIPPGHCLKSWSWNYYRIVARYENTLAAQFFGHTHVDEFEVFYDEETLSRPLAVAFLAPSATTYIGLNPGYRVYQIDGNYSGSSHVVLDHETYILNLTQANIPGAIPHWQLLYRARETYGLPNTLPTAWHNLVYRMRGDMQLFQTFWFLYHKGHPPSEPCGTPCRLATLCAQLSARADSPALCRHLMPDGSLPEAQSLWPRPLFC
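HMU-PC0 cleavage (9 uM final) by human placental ASM, 60 min at 37 °C following 10 min compound exposure at RT; stopped at pH 10, fluorescence Ex 386/Em 447 nm.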
p53 reactivation – re-activators of mutant p53; H1299 p53-A138V BP100-luciferase reporter, luminescence, 24 h; Potency, µM (top dose mostly 92.2 µM), for the others: at the highest dose activity change, positive = activation, usual class: activators; 0.063% of 320,000 active; note: potency is the fitted concentration of half-maximal effect; % of control where 0% means no effect; nearly all actives have a fitted effect of over 45% in size
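H1299 (p53-null), stable ts p53-A138V + BP100-Luc; 1000 cells/well, Opti-MEM/10% FBS; cpd 4 pt, 1:5; 24 h, 37 deg C, 5% CO2; detection reagent 10 min RT; luminescence.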
uPA generation – cell surface uPA generation inhibition. Potency, µM (top dose mostly 38.3 µM), for the others: at the top dose activity change, negative = inhibition, usual class: inhibitors. cell surface uPA generation assay, qHTS. 0.31% of 330,000 active; active = well fitted inhibition curve with a large enough effect; inconclusive = small, poorly fitted or top-dose-only effect; inactive = no such curve, though single readings can be large or run the other way; tested in mouse RAW 264.7 cells; note: potency is the fitted concentration of half-maximal effect; % is set by controls: 0 for no effect and ±100 for the full control effect; nearly all actives have a fitted effect of over 55% in size
Starred values were filed as active, the others as inactive. An excerpt weighted towards active compounds, which were near 1.4% of everything screened. Unless noted, calls come from the whole dose curve; as a rule, active = well fitted curve in the direction sought with a large enough effect; inconclusive = small, poorly fitted or top-dose-only effect, or another doubt; inactive = no such curve, though single readings can be large; an effect the other way counts as inactive or inconclusive.

COc1cc(OC)c(C(=O)OCC(=O)NC23CC4CC(CC(C4)C2)C3)cc1OC was read as MmCpn inh 0.0%, KCNH2 3.1 inh -17.4, hERG WT inh -4.0, ASM inhibitor 0.2%, p53 reactivation 0.0% and uPA generation -4.4%.
Screening S=C(NCc1ccccc1)NNc1nc2ccccc2[nH]1 returned MmCpn inh -1.9%, KCNH2 3.1 inh -74.4*, hERG WT inh 0.8, ASM inhibitor -4.4%, p53 reactivation 3.5% and uPA generation 4.9%.
For Cn1c(SSc2ccc(-c3cccnc3)n2C)ccc1-c1cccnc1 the results were KCNH2 3.1 inh -19.3, hERG WT inh -9.6, ASM inhibitor -0.5% and uPA generation -14.2%.
`O=S(=O)(c1ccc(Cl)cc1)N1CCN(c2nc(-c3cccs3)nc3ccccc23)CC1` gave MmCpn inh 2.2%, KCNH2 3.1 inh -89.9*, hERG WT inh 0.5, ASM inhibitor -5.3%, p53 reactivation 11.0% and uPA generation 4.4%.
Screening COc1cc2c(cc1OC)C(c1ccccc1)N(C(=O)c1cccc(S(C)(=O)=O)c1)CC2 (stereo not given) returned MmCpn inh -1.6%, KCNH2 3.1 inh 5.1, hERG WT inh 12.9, ASM inhibitor 30.0%, p53 reactivation -4.9% and uPA generation 0.6%.
`CN(C)C(CNC(=O)c1ccc2nccnc2c1)c1ccco1` (stereo not given) gave MmCpn inh 1.6%, KCNH2 3.1 inh 10.6, hERG WT inh -0.6, ASM inhibitor 22.2%, p53 reactivation 7.5% and uPA generation 2.7%.
Cc1ccccc1/C=C/C1=NCCN1 was read as MmCpn inh -3.9%, KCNH2 3.1 inh 15.4, hERG WT inh 6.2, ASM inhibitor -10.3%, p53 reactivation 2.9% and uPA generation 3.98µM*.
Screening CCCNc1nc(OCC(F)(F)F)nc(OCC(F)(F)F)n1 returned MmCpn inh -2.4%, KCNH2 3.1 inh -6.3, hERG WT inh 0.6, ASM inhibitor -2.6%, p53 reactivation 2.3% and uPA generation -0.1%.
For CC(=O)NC(c1cccc([N+](=O)[O-])c1)c1ccc2cccnc2c1O (stereo not given) the results were MmCpn inh 2.4%, KCNH2 3.1 inh -1.3, hERG WT inh 15.7, ASM inhibitor 0.8%, p53 reactivation -68.7% and uPA generation -13.0%.
`Cc1cccc(NC(=O)c2nc[nH]c2C(=O)NCCCCNC(=O)c2[nH]cnc2C(=O)Nc2cccc(C)c2)c1` gave MmCpn inh 1.0%, KCNH2 3.1 inh -1.0, hERG WT inh 1.1, ASM inhibitor 1.4%, p53 reactivation -7.4% and uPA generation -10.3%.
`CCCCCc1cc(=O)oc2c(C(CCN3CCCCC3)c3ccc4c(c3)OCO4)c(OC)cc(OC)c12` (stereo not given) gave MmCpn inh 2.0%, KCNH2 3.1 inh -42.5, hERG WT inh -79.7*, ASM inhibitor -19.1%, p53 reactivation 9.6% and uPA generation inconclusive.
For O=C(Nc1cccc(O)c1)c1ccc(Br)c(S(=O)(=O)N2CCCCC2)c1 the results were MmCpn inh 1.2%, KCNH2 3.1 inh -91.9*, hERG WT inh -10.1, ASM inhibitor -1.0% and p53 reactivation 11.3%.
For CN(CC1CCCO1)S(=O)(=O)c1ccc(C(=O)Nc2nc(-c3ccccn3)cs2)cc1 (stereo not given) the results were MmCpn inh -2.1%, KCNH2 3.1 inh 5.1, hERG WT inh -4.4, ASM inhibitor -6.8%, p53 reactivation 11.9% and uPA generation 3.98µM*.
Screening O=C(CSc1nc2ccccc2c(=O)n1Cc1ccccc1)Nc1ccc(Br)cc1C(=O)O returned MmCpn inh -5.5%, KCNH2 3.1 inh 12.5, hERG WT inh 10.8, ASM inhibitor 6.0%, p53 reactivation 7.3% and uPA generation -9.1%.
`Cc1ccc(C(=O)N/C(=C\c2ccc(-c3cccc([N+](=O)[O-])c3)o2)C(=O)NCCCN2CCOCC2)cc1` gave MmCpn inh -1.3%, KCNH2 3.1 inh -185.9*, hERG WT inh 4.9, ASM inhibitor -13.2%, p53 reactivation 1.8% and uPA generation 21.7%.
`Cc1ccc(C(C)C)c2c1C(c1ccc3c(c1)OCO3)CC(=O)O2` (stereo not given) gave MmCpn inh -1.6%, KCNH2 3.1 inh 2.6, hERG WT inh -0.2, ASM inhibitor -0.2%, p53 reactivation -7.2% and uPA generation 3.9%.
For COc1ccc(/C=C/c2cc(C(=O)O)c3ccccc3n2)cc1 the results were MmCpn inh inconclusive, KCNH2 3.1 inh 12.3, hERG WT inh -14.6, ASM inhibitor inactive, p53 reactivation -6.8% and uPA generation -11.6%.
Screening CN(C)CCCNC(=O)C(=O)Nc1ccc2c(c1)N(S(=O)(=O)c1cccs1)CCC2 returned MmCpn inh -0.1%, KCNH2 3.1 inh -3.7, hERG WT inh 19.8, ASM inhibitor 0.8%, p53 reactivation 6.3% and uPA generation -6.2%.
Screening Cc1ccc([N+](=O)[O-])c(OCCCN2CCC(Cc3ccccc3)CC2)c1 returned KCNH2 3.1 inh -96.6*, hERG WT inh -126.6*, ASM inhibitor -12.6% and uPA generation -20.3%.
O=C(CN(Cc1ccccc1)C(=O)c1cccc([N+](=O)[O-])c1)Nc1c(Cl)cc(Cl)cc1Cl was read as MmCpn inh 2.6%, KCNH2 3.1 inh -86.8*, hERG WT inh 6.7, ASM inhibitor 2.3%, p53 reactivation -0.4% and uPA generation -0.8%.
`O=C(Nc1nc(-c2ccccn2)cs1)C1CC1` gave MmCpn inh -1.5%, KCNH2 3.1 inh -14.5, hERG WT inh -2.8, ASM inhibitor -7.1%, p53 reactivation 22.4µM* and uPA generation -23.6%.
Screening CC1Sc2ccc(S(=O)(=O)CCC(=O)NC3CCCC(C)C3C)cc2NC1=O (stereo not given) returned MmCpn inh -0.8%, KCNH2 3.1 inh 5.4, hERG WT inh 21.2, ASM inhibitor 277.7%, p53 reactivation -5.6% and uPA generation -28.8%.
For O=S1(=O)CCS(=O)(=O)C1c1ccccc1 the results were KCNH2 3.1 inh 0.5, hERG WT inh -1.7, ASM inhibitor 4.7% and uPA generation -8.8%.
COc1ccc(OC)c(C(=O)CN2C(=O)C(=O)N(C3CCCC3)C2=O)c1 was read as MmCpn inh -3.4%, KCNH2 3.1 inh 7.7, hERG WT inh 2.1, ASM inhibitor -2.5%, p53 reactivation -9.7% and uPA generation 2.9%.
Cc1ccc2c(c1)N(C(=O)CCC(=O)NCCCN1CCC(Cc3ccccc3)CC1)CCO2 was read as MmCpn inh 1.5%, KCNH2 3.1 inh -115.7*, hERG WT inh 2.6, ASM inhibitor 2.8%, p53 reactivation 5.0% and uPA generation inconclusive.
